Measured values taken from ChEMBL document CHEMBL1157539, “Thousands of chemical starting points for antimalarial lead identification” (Nature, 2010).
Over roughly 13,000 compounds, “IFI” has its median near 4; the highest 2% begin near 17. For the sample, the highest values were picked, then their nearest neighbours and some compounds at random.

Experiment: GSK_TCMDC: Inhibition Frequency Index (IFI). The number of non-kinase HTS assays where a compound showed > 50 % inhibition, expressed as a percentage of the number of such assays in which the compound was tested
Type: functional

Compound	IFI [%]
Cc1ccc(CNC(=O)[C@H](Cc2ccccc2)Nc2ccnc(NCC3CCCCC3)n2)cc1	11.1
Oc1ccc(CCNc2nc(NCc3ccccc3-c3ccccc3)nc(N3CCCNCC3)n2)cc1	18.2
CC(C)N1CCC(N(Cc2ccc(-c3ccc(Cl)cc3)cc2)C(=O)Cn2c(CCc3cccc(F)c3F)nc(=O)c3ccccc32)CC1	7.8
COc1cccc(C(O)CNc2ccnc(Nc3ccc(Cl)cc3)n2)c1 (configuration not stated)	19.8
O=S(=O)(c1ccccc1)n1ccc2cc(Nc3ncnc4cc(C#C[C@H]5CCCN5)sc34)ccc21	8.57
CC1CN(c2nc(NCCc3ccc(O)cc3)nc(NCc3ccccc3-c3ccc(C(F)(F)F)cc3)n2)CC(C)N1 (configuration not stated)	17.2
CCOc1cc(OCC)c2ccccc2c1CNCCCCCCNCc1c(OCC)cc(OCC)c2ccccc12	16
CCCCNCc1cc(Cl)c2ccccc2c1O	6.77
CNCCCNCc1ccc(-c2ccc(F)c(Cl)c2)o1	2.78
COc1ccc2nccc([C@@H](O)CN3CCC(NCCOc4ccc(F)cc4F)CC3)c2c1	1.59
NC(=O)c1ccc(C(=O)Nc2cccc(-c3ccc(-c4nc5cc(C(F)(F)F)ccc5[nH]4)cc3)c2)cc1	2.59
COc1ccc2nc(C)cc(N/N=C/c3cccc([N+](=O)[O-])c3)c2c1	1.42
COc1ccc2nc(C)cc(NCc3cccc4ccccc34)c2c1	1.46
CC(CCCCC(=O)Nc1ccc(CC(C)NCCc2cccc(Cl)c2)cc1)NCCc1cccc(Cl)c1 (configuration not stated)	4.29
COc1c(CCNCCCCNCCc2cc(Cl)c3ccccc3c2OC)cc(Cl)c2ccccc12	19
COc1cc(Cc2cnc(N)nc2N)cc(CC(C)O)c1O (configuration not stated)	0
Oc1ccc(CCNc2nc(NCCOc3cccc4ccccc34)nc(N3CCNCC3)n2)cc1	16.4
O=C(CCc1c[nH]cn1)Nc1ccc(-c2ccc(-c3nc4ccccc4[nH]3)cc2)cc1	3.51
Cc1cc(-c2cc(Cl)ccc2Cl)no1	0
Oc1ccc(CCNc2nc(NCCCOc3ccccc3-c3cccnc3)nc(N3CCNCC3)n2)cc1	6.9
Oc1ccc(CCCNc2nc(NCc3ccccc3-c3ccccc3)nc(N3CCNCC3)n2)cc1	14.9
C=CC(C)C1OC(=O)c2cc(OC)cc(OC)c21 (configuration not stated)	27

Compound	IFI [%]
CC(C)c1cn2c3c(cc(C(=O)N[C@@H](Cc4ccccc4)[C@H](O)CNC4CCCCC4)cc13)N(C)S(=O)(=O)CC2	2.94
Cc1ccc(Nc2nccc(NCC(O)c3cccc(C)c3)n2)cc1 (configuration not stated)	18.4
CN(C)CC(=O)Nc1ccc(Nc2nccc(NCC(O)c3ccccc3)n2)cc1 (configuration not stated)	2.94
NC(=O)c1cccc(C(=O)Nc2ccc(-c3cccc(-c4nc5cc(F)ccc5[nH]4)c3)cc2)c1	1.74
CCN(CC)CCN(Cc1ccc(-c2ccc(C(F)(F)F)cc2)cc1)C(=O)Cn1c(CCc2c(F)cccc2F)nc(=O)c2ccccc21	11.7
COc1ccc(-c2ccccc2CNc2nc(NCCc3ccc(O)cc3)nc(N3CCNCC3)n2)cc1	13.4
Cc1cc(OCCCn2ccnc2)ccc1-c1csc(/N=C(\N)NCc2ccccc2)n1	5
O=C(N[C@H]1CCN(Cc2ccc(OCCN3CCNCC3)c(Br)c2)C1)c1ccc(Cl)c(Cl)c1	6.9
CCN(CCCN1CCCCC1)c1cc(C)nc(Nc2ccc(C)cc2)n1	2.56
O=C(NCCc1ccccc1)[C@H](Cc1ccccc1)Nc1ccnc(NCC2CCCCC2)n1	20.4
N=C(NCCc1c[nH]c2ccccc12)NCc1ccccc1Cl	4.32
Oc1ccc(CCNc2nc(NCCCOc3ccccc3-c3ccc(C(F)(F)F)cc3)nc(N3CCNCC3)n2)cc1	17.2
Fc1ccc2[nH]c(-c3cccc(-c4ccc(CN5CCC(CCN6CCCCC6)CC5)cc4)c3)nc2c1	8.33
CC(C)C[C@H](Nc1ccnc(NCC2CCCCC2)n1)C(=O)NCCc1ccccc1	8.89
CNC(=O)C(C)N(c1ccc(Cl)cc1)c1nc(C(C)(C)C)cs1 (configuration not stated)	4.76
COc1c(CNCCCCCCNCc2cc(Cl)c3ccccc3c2OC)cc(Cl)c2ccccc12	19.4
CC[C@H](C)CNC(=O)c1cccc(-c2ccc(CN3CCC(N4CCCC4)CC3)cc2)n1	9.09
CCCCN(C(=O)c1ccccc1C)c1nnc(-c2ccccc2C)s1	2.56
CS(=O)(=O)NCCCNCc1ccc(-c2ccc(-c3nc4cc(C(F)(F)F)ccc4[nH]3)s2)cc1	4.95
Oc1ccc(CCNc2nc(NCCCOc3ccccc3-c3ccc(F)cc3)nc(N3CCNCC3)n2)cc1	13.8
O=C(/C=C/c1ccc(Cl)c(Cl)c1)N1CCN(C(=O)Nc2ccc(C(F)(F)F)cc2)CC1	22.1
Cc1cccc2nc(-c3cccc(-c4ccc(NC(=O)Nc5cccc(C#N)c5)cc4)c3)[nH]c12	5

Compound	IFI [%]
O=C(/C=C/c1ccc(Cl)c(Cl)c1)NCCCCCN1CCC(c2n[nH]c(-c3ccccc3)c2Br)CC1	12.9
CC1(C)NC(N)=NC(=N)N1OCCCSc1ccccc1	2.26
Cc1cc(N[C@@H](Cc2ccccc2)C(=O)NCCOc2ccccc2)nc(NCC2CCCCC2)n1	16.7
CC(NCCc1cccc(Cl)c1)C(O)c1ccc(OCCCCCCOc2ccc(C(O)C(C)NCCc3cccc(Cl)c3)cc2)cc1 (configuration not stated)	13
C[C@H](Cc1ccc(OCCNC[C@H](O)c2cccc(Cl)c2)cc1)NC[C@H](O)c1ccc(Cl)c(Cl)c1	11.4
Cc1cccc2nc(-c3cccc(-c4ccc(NC(=O)C(C)CN(C)C)cc4)c3)[nH]c12 (configuration not stated)	5.45
C[C@H](Cc1ccc(OCCCCCCOc2ccc(C[C@@H](C)NC(=O)[C@H](O)c3cccc(Cl)c3)cc2)cc1)NC[C@H](O)c1cccc(Cl)c1	11.3
Oc1ccc(CCNc2nc(NCCCOc3ccccc3-c3cccc(C(F)(F)F)c3)nc(N3CCNCC3)n2)cc1	10.5
CN(C)CCCNCc1ccc(-c2ccc(F)c(Cl)c2)o1	6.94
CN1CCN(S(=O)(=O)c2cccc(Nc3nccc(N(C)c4ccc5c(c4)nc(NC(=O)c4cccs4)n5C)n3)c2)CC1	2.26
COc1ccc(N(c2nc(-c3cc(Cl)ccc3Cl)cs2)C2CCNC2)cc1 (configuration not stated)	20
COc1cc(CNCCCCCCNCc2cc(OC)c(OC)c3ccccc23)c2ccccc2c1OC	7.41
O=C(NCCCCN1CCC(c2ccc3c(c2OCCN2CCCC2=O)CCCC3)CC1)c1ccc(-c2ccc(C(F)(F)F)cc2)cc1	9.65
Cc1cc2nc(-c3ccc(/C=C/C(=O)NC4CCN(Cc5ccccc5)CC4)cc3)[nH]c2cc1C	3.76
O=C(/C=C/c1ccc(Cl)c(Cl)c1)NCCCCCN1CCCN(C(=O)Nc2cccc(C(F)(F)F)c2)CC1	8.61
Cc1cc(NCCc2ccccc2)nc(NC(=N)Nc2ccc(Cl)cc2)n1	3.82
CC(C)C[C@H](Nc1ccnc(NCC2CCCCC2)n1)C(=O)NCCOc1ccccc1	13
COc1ccc(O)c(-c2sc(N=C(N)N)nc2-c2ccccc2)c1	8.09
O=C(/C=C/c1ccc(Cl)c(Cl)c1)NCCCCCCN1CCN(C(=O)Nc2ccc(C(F)(F)F)cc2)CC1	7.03
CC(CCCC(=O)Nc1ccc(CC(C)NCCc2cccc(Cl)c2)cc1)NCCc1cccc(Cl)c1 (configuration not stated)	11.9
CC(Cc1ccc(OCCCCOc2ccccc2)cc1)NCCc1ccc(Oc2ccccc2)cc1 (configuration not stated)	18.2
COC(=O)C(=C(C)C)N1C(=O)[C@@H](NC(=O)OCc2ccccc2)[C@H]1SS[C@@H]1[C@H](NC(=O)OCc2ccccc2)C(=O)N1C(C(=O)OC)=C(C)C	4.41

Compound	IFI [%]
Cc1cccc(Nc2nccc(NCC(O)c3cccc(C(F)(F)F)c3)n2)c1 (configuration not stated)	14.3
CC(Cc1ccc(NC(=O)COc2ccc(CC(C)NCCc3cccc(Cl)c3)cc2)cc1)NCCc1cccc(Cl)c1 (configuration not stated)	32.4
COc1ccc(-c2cccc(NC(=O)c3cccc(Cl)c3)c2)cc1CN1CCNCC1	6.93
COc1cc(CNCCCCCCNCc2cc(OC)c3ccccc3c2OC)c(OC)c2ccccc12	17.3
CCOC(=O)c1nc(-c2cccnc2)[nH]c1NC(=S)NCc1ccccc1	3.15
O=C(/C=C/c1ccc(Cl)c(Cl)c1)N1CCN(C(=O)Nc2ccc(F)c(Cl)c2)CC1	15.2
CCNc1cc(C(=O)N[C@@H](Cc2ccccc2)[C@H](O)CNC(C)Cc2cccc(Cl)c2)cc(N2CCCCS2(=O)=O)c1 (some centres not stated)	4.9
OC(CNc1ccnc(Nc2ccccc2)n1)c1cccc(C(F)(F)F)c1 (configuration not stated)	12.2
CCC(C)c1ccc(Nc2nc(C)cc(N(CC)CCCN3CCCCC3)n2)cc1 (configuration not stated)	19.5
C=C(C)CSc1nc2c(c(=O)n1CCc1ccccc1)C1(CCCC1)Cc1ccccc1-2	0
CN(C)Cc1ccc(-c2cccc(Nc3nccc(NCC(O)c4ccccc4)n3)c2)cc1 (configuration not stated)	11.2
NOCCCCOc1ccc(Cl)cc1	0
Cc1ccc(Nc2nccc(NCC(O)c3cccc(C(F)(F)F)c3)n2)cc1 (configuration not stated)	17.9
CC(C)N1CCC(N(Cc2ccc(-c3ccc(C(F)(F)F)cc3)cc2)C(=O)Cn2c(CCc3cccc(F)c3F)nc(=O)c3cccnc32)CC1	16.1
C[C@H](Cc1ccc(OCCCCCOc2ccc(C[C@@H](C)NC[C@H](O)c3cccc(Cl)c3)cc2)cc1)NC[C@H](O)c1cccc(Cl)c1	20.9
COc1ccc(CC(Cc2ccc(OC)cc2)NCC(O)c2cccc(Cl)c2)cc1 (configuration not stated)	4.86
OC(CNc1ccnc(Nc2ccc(Cl)cc2)n1)c1cccc(C(F)(F)F)c1 (configuration not stated)	16.3
Clc1cc(Br)ccc1-c1ccc(CNCC2CCNCC2)o1	26.3
Cc1nn(CC(C)C)c2sc(C(=O)Nc3nc(-c4ccccn4)cs3)cc12	10
COc1ccc(Nc2nccc(NCC(O)c3cccc(C(F)(F)F)c3)n2)cc1 (configuration not stated)	15.3
C[C@@H]1CC[C@H](NC(=O)[C@H](CC2CCCC2)NC(=O)N2CCNCC2)C(=O)CN1S(=O)(=O)c1ccccn1	5.93
